# Sampled rows, rich in hits. Any-hit rate of the full collection: about 18%.
# DT40 TDP1 no CPT: qHTS for Inhibitors of human tyrosyl-DNA phosphodiesterase 1 (TDP1): qHTS in cells in absence of CPT; DT40 Tdp1-/- hTDP1 cells, no CPT, ATP luminescence, 48 h; Potency, µM (highest dose often 46.2 µM), inactives show at the top dose activity change, negative = growth inhibition, hits mostly inhibitors; actives 15% (n = 420,000); AID 686978, 2013; note: nearly all actives have a fitted effect of over 55% in size
#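 Growth kinetics read by CellTiter-Glo luminescence after ≥48 hr at 37 °C. Cells: DT40 Tdp1-/- stably carrying human TDP1, 400 per well, compound exposure in the absence of CPT (DMSO vehicle).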
# KAT2A inh: qHTS Assay for Inhibitors of GCN5L2; GCN5L2 HAT assay, ThioGlo1 CoA-SH fluorescence; Potency, µM (doses to about 58.9 µM), for inactives: top-dose activity change, negative = inhibition, hits mostly inhibitors; actives 0.21% (n = 390,000)
#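 Fluorescence readout, Ex340nm/Em540nm: ThioGlo1 (50uM final) reacts with free CoA thiol released as 20nM GCN5L2 acetylates H3(1-25) peptide (75uM) using acetyl-CoA (70uM). Compound and enzyme sat 15 min beforehand; 20 min room-temperature reaction.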
# TDP1 block: qHTS Assay for Inhibitors of Tyrosyl-DNA Phosphodiesterase (TDP1). recombinant TDP1, AlphaScreen DNA substrate cleavage. Tyrosyl-DNA phosphodiesterase 1 (Homo sapiens), Q9NUW8. Potency, µM (series often up to 130 µM), for inactives: top-dose activity change, negative = inhibition, actives largely listed as inhibitors. actives 0.28% (n = 350,000). AID 485290, 2010; note: nearly all actives have a fitted effect of over 40% in size
#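 AlphaScreen read-out: signal falls as enzyme removes the 3' tyrosine-FITC from a 5'-biotinylated DNA oligo (15 nM, 5 min, RT). Enzyme was E. coli-made recombinant Tdp1 at 1 nM, exposed to compound for 15 min beforehand; beads 10 ug/ml, 10 min.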
# PLK1 PBD inh: qHTS for Inhibitors of PLK1-PDB (polo-like kinase 1 - polo-box domain): Primary Screen | Plk1 PBD binding of FITC phosphopeptide, fluorescence polarization | Potency, µM, without a hit: max response, negative = inhibition, most hits filed as inhibitors | Serine/threonine-protein kinase PLK1 (Homo sapiens), P53350 | actives 2.8% (n = 360,000); note: series mostly up to about 57 µM; nearly all actives have a fitted effect of over 65% in size
# TDP1 cell CPT: qHTS for Inhibitors of human tyrosyl-DNA phosphodiesterase 1 (TDP1): qHTS in cells in presence of CPT; chicken DT40 Tdp1-/-;hTDP1 cells + 20 nM CPT, ATP luminescence, 48 h; Potency, µM (titrated, usually from 46.2 µM), without a hit: at the highest dose activity change, negative = growth inhibition, usual class: inhibitors; actives 12% (n = 420,000); note: nearly all actives have a fitted effect of over 55% in size
#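 Cell growth measured by CellTiter-Glo luminescence after a minimum 48 h, 37 C compound exposure with 20 nM CPT in Tdp1-knockout DT40 cells stably expressing hTDP1, seeded 400/well; qHTS titration format.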
# VDR inh: Inhibitors of the vitamin D receptor (VDR): qHTS | Vitamin D3 receptor (Homo sapiens), P11473 | VDR-SRC2-3 peptide fluorescence polarization, 2 h | Potency, µM, for the others: max response, negative = inhibition, hits mostly inhibitors | actives 0.93% (n = 400,000) | AID 504847, 2011
#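 Fluorescence polarization assay of small-molecule disruption of VDR binding to coregulator peptide SRC2-3. Compounds and controls pin-transferred, then read after 2 h incubation at ambient room temperature.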
# The depositor's hits bear a star; ? = inconclusive; · = not tested or not shown; [ ] = dose if it differs, or a comment. Calls come from the whole dose curve; as a rule, active = well fitted curve in the direction sought with a large enough effect; inconclusive = small, poorly fitted or top-dose-only effect, or another doubt; inactive = no such curve, though single readings can be large; an effect the other way counts as inactive or inconclusive. % is set by controls: 0 for no effect and ±100 for the full control effect; potency is the fitted concentration of half-maximal effect.
SMILES,DT40 TDP1 no CPT,KAT2A inh,TDP1 block,PLK1 PBD inh,TDP1 cell CPT,VDR inh
CN(CC(=O)NC(c1ccccc1)c1ccccc1)Cc1nc2ccccc2c(=O)[nH]1,?,-3.8%[0.501 µM],8.0%,3.0%,?,6.4%
O=C(C1=C[C@@H](C2CCCCC2)C[C@@H](OCc2ccc(CO)cc2)O1)N1CCN(Cc2ccccc2)CC1,16.4µM*,-5.0%,3.8%,-1.0%,20.6µM*,-21.2%
CCn1ncc(CN2CCCC(C(=O)c3cccc(OC(C)C)c3)C2)c1C (centres undefined),?,-14.2%,0.0%,?,?,0.4%
COc1ccccc1Cc1c(-c2ccc(C)cc2)nc2ccc(Cl)cn12,0.461µM*,·,·,-7.9%,?,·
COc1ccc(Nc2nc(N3CCOCC3)nc(N3CCOCC3)n2)cc1,?,-1.2%,·,-13.3%,-23.2%,-9.9%
O=S1(=O)C=C(Oc2ccc3ccccc3c2)c2ccccc21,?,-15.1%,-3.1%,-3.1%,?,-5.2%
CSc1nc(N)c2ncn([C@@H]3O[C@H](COP(=O)(O)OP(=O)(O)O)[C@H](O)[C@H]3O)c2n1,·,·,9.0%[56.1 µM],·,·,·
CCOc1ccccc1C(=O)Oc1c(Sc2ccccc2)c(C)nn1C(C)(C)C,-4.9%,-8.1%,0.0%,·,-18.9%,-25.1%
O=S(=O)(c1cccc(F)c1)N1CCC(c2nc3ccccc3s2)CC1,9.0%,0.4%,7.0%,·,9.2%,-0.8%
COc1ccc(NC(=O)c2c(C)oc3ccc(O)c(CN4CCN(Cc5ccccc5)CC4)c23)cc1Cl,14.6µM*,-13.6%,11.0%,·,18.4µM*,13.6%
COCOCCn1cc(CN2CCS(=O)(=O)N(Cc3ccc(-c4ccc(F)nc4)cc3)C(C)C2=O)nn1 (centres undefined),-19.3%,·,·,3.7%,-0.8%,·
O=C(CCSc1ccccn1)c1ccccc1,2.59µM*,2.3%,-3.8%,?,2.31µM*,?
Cc1ccc(OCC(=O)N/N=C2\CC(=O)CC(C)(C)C2)c(Br)c1,2.9%,-5.3%,2.2%,-6.2%,2.4%,0.9%
CC1=CCC2COC(c3ccc[n+](Cc4ccccc4)c3)C1C2 (centres undefined),2.91µM*,2.1%,7.0%,-7.1%,3.66µM*,2.3%
CC(=O)N1CCc2cc(S(=O)(=O)CCC(=O)Nc3ccc(Cl)cc3F)ccc21,-3.1%,-5.5%,1.0%,?,-20.7%,-19.8%
O=C(O)c1cccc(NC(=O)c2cn(-c3ccccc3)nc2-c2ccc(F)cc2)c1,-3.2%,-9.7%,·,-15.2%,-0.6%,12.8%
Cc1ccc(NC(=O)c2c(C)oc3ccc(O)c(CN4CCN(Cc5ccccc5)CC4)c23)cc1,-85.7%,-12.3%,6.1%,·,20.6µM*,2.7%
Cc1c(C(=O)Nc2ccc3c(c2)OCCO3)sc2ncnc(N3CCCCC3C)c12 (centres undefined),14.6µM*,-19.3%,11.4%,-0.1%,?,8.4%
COc1ccc(OC)c(CN2CCN(C(=O)c3cccc(S(=O)(=O)N(C)c4ccccc4)c3)CC2)c1,13µM*,·,·,-11.4%,18.4µM*,·
CCc1nc2ccccc2c(C(=O)OCC(=O)Nc2cccc(S(=O)(=O)N3CCOCC3)c2)c1C,18.4µM*,-10.6%,4.8%,6.4%,16.4µM*,8.2%
CCCc1cc(C(=O)N/N=C/c2cccn2C)cs1,-19.0%,-23.1%,8.5%,1.3%,-23.9%,-17.3%
CC(C)CN(CC(C)C)S(=O)(=O)N1CCC(C(=O)NCc2cccnc2)CC1,?,-7.8%,3.7%,26.7µM*,-35.8%,-28.4%
COc1ccc(-c2noc(CN3CCCC(OCc4ccccn4)C3)n2)cc1 (centres undefined),?,1.2%,3.6%,-5.6%,16.4µM*,-9.4%
CCOC(=O)Cn1c(-c2cccnc2Cl)nc2cc(C)c(C)cc21,-22.1%,0.0%,0.9%,-3.6%,-23.5%,6.9%
COc1cc2ncnc(NCCc3ccccc3)c2cc1OC,9.2µM*,-3.5%,2.7%,-5.8%,13µM*,-8.7%
SMILES,DT40 TDP1 no CPT,KAT2A inh,TDP1 block,PLK1 PBD inh,TDP1 cell CPT,VDR inh
COc1ccc(NC(=O)C2Cc3c(-c4cccc(F)c4)ccnc3O2)cc1 (centres undefined),?,·,·,-7.0%,20.6µM*,·
CCCSc1oc(-c2cccs2)nc1S(=O)(=O)c1ccc(Cl)cc1,?,-2.7%,-11.8%,·,?,6.1%
O=c1[nH]c2cc3c(cc2cc1C(c1nnnn1C1CCCC1)N1CCSCC1)OCCO3 (centres undefined),18.4µM*,-0.2%,7.0%,-3.0%,23.1µM*,-2.4%
COc1ccccc1C1CC(=O)NC(C)=C1C(=O)OCC(C)C (centres undefined),13µM*,?,0.0%,-5.0%,11.6µM*,14.5%
COc1ccccc1CN(C)CC(=O)Nc1ccc(Cl)cc1C(F)(F)F,14.6µM*,-9.4%,-5.4%,-2.8%,20.6µM*,-11.7%
O=C(O)[C@H]1/C(=C/CO)O[C@@H]2CC(=O)N21,-14.2%,·,·,·,-0.6%,·
Cn1ccc2c(/C=C/c3ccc(F)cc3)cc3c(c21)C1CCC3O1 (centres undefined),11.6µM*,·,·,-6.1%,25.9µM*,·
Cc1c(C(=O)OCC2CCCO2)[nH]c2c1C(=O)CC(c1ccco1)C2 (centres undefined),3.66µM*,?,?,?,3.66µM*,-10.9%
CNc1nc(C)c([N+](=O)[O-])c(Nc2ccc(OC)cc2)n1,23.1µM*,-8.0%,·,11.9µM*,?,?
COc1ccc(-c2cc(C)no2)cc1S(=O)(=O)N1CCOc2ccccc21,18.4µM*,-4.0%,1.7%,2.9%,?,-16.7%
Cc1cn(CC(=O)NCc2nc3ccccc3[nH]2)c(=O)[nH]c1=O,1.0%,·,·,0.9%,-8.8%,·
Cc1noc(C)c1C(=O)OCC(=O)c1cc(C)n(Cc2ccccc2Cl)c1C,14.6µM*,-7.4%,2.6%,1.3%,20.6µM*,-6.0%
CCC(c1nnnn1Cc1ccc2c(c1)OCO2)N1CCN(c2ccc(OC)cc2)CC1 (centres undefined),?,-8.1%,11.5%,-3.5%,25.9µM*,12.2%

# Assay outcomes from PubChem BioAssay.
